# phage Ecoli inh: E. coli growth loss with phage present | actives 0.26% (n = 360,000) | inhibition, % at 11.9 µM | growth absorbance | AID 651602; in the data active = inhibition above about 11%
# AddAB inh: less growth of phage-infected E. coli with AddAB; E. coli expressing H. pylori AddAB, absorbance growth; inhibition, % at 11.9 µM; actives 0.29% (n = 330,000); in the data active = inhibition above about 12%
# E coli growth-1: blocks Escherichia coli growth. AID 1053175. OD600, 23 h; active compounds read low. OD600 absorbance (concentration not given with the values). actives 0.21% (n = 330,000);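 active = OD600 absorbance below the run mean of sample wells minus 3.6 SD, in any replicate, cut at about 0.56 in these data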
# Tat transport: inhibitors of E. coli Tat protein transport; E. coli MC4100 TorA-mCherry Tat export, fluorescence; inhibition, % at 10 µM; actives 0.036% (n = 340,000); AID 488895;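 active = mean replicate inhibition at least 50% and at least half of replicates individually reaching 50%; inconclusive = only one of the two criteria met; inactive = neither criterion met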;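 also: exported cargo escapes ClpAP degradation while cytoplasmic cargo is degraded and loses fluorescence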
# E coli growth-2: bacterial growth inhibition, counter-screen for AddAB inhibitors | E. coli V3065 growth, OD600 absorbance, 18 h | inhibition, % at 11.9 µM | actives 0.27% (n = 330,000) | AID 449728;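 active = inhibition above the campaign's mean inhibition across all tested compounds plus 3 SD, cut at about 9.9% in these data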;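 also: uninfected addAB+ strain grown without phage in ampicillin broth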
# AddAB conf: growth loss of T4-infected E. coli expressing H. pylori AddAB, confirmed; shares compounds with AddAB inh; inhibition, % at 11.9 µM; E. coli V3065 expressing H. pylori AddAB, T4 phage, OD; T4 phage with gene 2 nonsense mutations; actives 64% (n = 880);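 active = mean inhibition above a set limit taken from the earlier primary screen, cut at about 13% in these data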;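 also: higher means less bacterial growth since AddAB block lets phage replicate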
# RecBCD counter: reduces growth of phage-infected RecBCD+ E. coli, AddAB inhibitor counter-screen. shares compounds with AddAB inh. E. coli V66 + mutant T4 phage, OD growth. inhibition, % at 11.9 µM. actives 73% (n = 880). AID 488955;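 active = mean inhibition above the mean of solvent-only control wells plus 3 SD, cut at about 4% in these data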;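 also: optical density read after an 18 h incubation at 37 °C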
# bact viab count: reduces bacterial viability, AddAB inhibitor counter-screen; absorbance (AddAB counterscreen); shares compounds with AddAB inh; inhibition, % at 11.9 µM; actives 35% (n = 880); AID 488956; in the data active = inhibition above about 25%
# RecBCD conf: growth loss of phage-infected V66 E. coli, RecBCD confirmation screen. shares compounds with phage Ecoli inh. E. coli V66 + T4 2- phage, growth OD. actives 45% (n = 890). inhibition, % at 11.9 µM;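 active = mean inhibition over triplicates exceeding the hit threshold derived in the original primary screen, cut at about 11% in these data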
# Ecoli viability: inhibits E. coli viability, flagging RecBCD hits as nonselective; shares compounds with phage Ecoli inh; absorbance (OD) growth; inhibition, % at 11.9 µM; actives 29% (n = 890); AID 651983; in the data active = inhibition above about 20%;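 also: E. coli strain V66 grown with compound alone and no phage infection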
# AddAB phage OD: growth loss of phage-infected AddAB E. coli, RecBCD counter-screen; shares compounds with phage Ecoli inh; E. coli expressing H. pylori AddAB + T4 phage, OD growth; gene 2 mutant T4, recBCD-deleted host; inhibition, % at 11.9 µM; actives 45% (n = 890);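 active = mean inhibition above the solvent-only control wells' mean plus 3 SD, cut at about 22% in these data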;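 also: higher means less bacterial growth from phage killing when AddAB is blocked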
# A number is an active result; - = inactive; ? = inconclusive; . = no result shown. A selection: hits, their analogues and other compounds. The true share with any hit is near 0.5%.
SMILES,phage Ecoli inh,AddAB inh,E coli growth-1,Tat transport,E coli growth-2,AddAB conf,RecBCD counter,bact viab count,RecBCD conf,Ecoli viability,AddAB phage OD
NCCCCC1NC(=O)c2cc([N+](=O)[O-])cc(I)c2SCC(C(N)=O)NC(=O)C(Cc2ccc(O)cc2)NC1=O (configuration not stated),.,.,-,.,.,.,.,.,.,.,.
O=C(O)c1cn(-c2ccc(F)cc2)c2cc(Cl)c(F)cc2c1=O,14,53,0.066,-,55,102,99,101,98,100,99
Cc1ccc(/C=N/NC(=O)C2(C)CC2(Br)Br)cc1 (configuration not stated),-,-,.,-,-,.,.,.,.,.,.
CC(=O)NC(c1ccc(Cl)cc1)c1ccc2cccnc2c1O (configuration not stated),20,.,-,-,.,.,.,.,12,-,-
Cc1cc2cc(CCNC(=O)c3cccs3)c(=O)[nH]c2cc1C,14.1,-,-,-,-,.,.,.,-,-,-
O=C(NCCCn1ccnc1)c1ccc(Cl)c(Cl)c1,-,-,-,-,-,.,.,.,.,.,.
COc1nsnc1NS(=O)(=O)c1ccc(NC(=S)NC(=O)c2cccnc2)cc1,47,59,0.062,-,54,70,31,42,27,23,45
O=C(N/N=C/c1ccc(O)c(O)c1O)/C(=C/c1ccc([N+](=O)[O-])cc1)NC(=O)c1ccccc1,15,16,.,-,20,-,9.5,-,-,-,-
CCCCCCC(=O)O,-,-,-,-,-,.,.,.,.,.,.
CCC(=O)NC(c1cccs1)c1cc(Cl)c2cccnc2c1O (configuration not stated),26,23,-,-,26,25,22,-,14,21,-
Cn1nnnc1N=N/C(=N/Nc1ccccc1)c1ccccc1,19.5,25.2,.,-,21.2,25.4,23.3,-,10.9,-,-
O=C(Nc1nnc(-c2cccs2)o1)c1cccc(C(F)(F)F)c1,96,21,0.5,-,13,16,14,-,-,-,-
CCOc1c(Br)cc(CNc2ccc(N3CCOCC3)cc2)cc1OC,97.7,-,-,-,-,.,.,.,-,-,-
O=C1CCN(CCc2ccccc2)CCN1C(CO)c1ccccc1 (configuration not stated),.,.,-,.,.,.,.,.,.,.,.
CC1CN(C(C)CO)C(=O)c2cc(NS(=O)(=O)c3ccc(F)cc3)ccc2OC1CN(C)S(=O)(=O)c1cccs1 (configuration not stated),.,.,-,.,.,.,.,.,.,.,.
O=C(C1CC=CC2CCN(C3CCCCC3)C(=O)C21)N1CCN(c2ccccc2)CC1 (configuration not stated),.,.,-,.,.,.,.,.,.,.,.
COc1ccc(C=Cc2nc3sc4c(c3c(=O)o2)CCC4)cc1,.,.,-,.,.,.,.,.,.,.,.
CCC(C)C(C(=O)N1CCNCC1)n1cc(C(N)CC(C)C)nn1 (configuration not stated),.,.,-,.,.,.,.,.,.,.,.
CC(=O)NC(c1ccc(C)cc1)c1cc([N+](=O)[O-])c2cccnc2c1O (configuration not stated),-,-,-,-,-,.,.,.,.,.,.
O=C(COC(=O)Cc1c[nH]c2ccccc12)Nc1c(Cl)cccc1C(F)(F)F,-,-,-,-,-,.,.,.,.,.,.
COc1cccc(-c2cnc(C(O)c3cccc(OC)c3)[nH]2)c1 (configuration not stated),11.1,.,.,.,.,.,.,.,-,-,-
Nc1nnc(-c2ccc([N+](=O)[O-])o2)s1,91.7,.,0.0685,-,.,.,.,.,100.1,101.7,99.7
CCn1cc(C(=O)NCC(C)C)c(=O)c2cc(F)c(N3CCN(C)CC3)cc21,86.7,98.9,0.0755,.,100.3,100.3,99.5,100.8,90.3,101.0,102.1
O=C(O)CC1c2ccc(C(F)(F)F)cc2S(=O)(=O)N1C1CCCCC1 (configuration not stated),.,.,-,.,.,.,.,.,.,.,.
C=CCn1c(=O)c(C(=O)NCCNCC)c(O)c2ccccc21,-,-,-,-,-,.,.,.,.,.,.
SMILES,phage Ecoli inh,AddAB inh,E coli growth-1,Tat transport,E coli growth-2,AddAB conf,RecBCD counter,bact viab count,RecBCD conf,Ecoli viability,AddAB phage OD
COc1ccc(C2CC(=O)C=C(c3cccc(Br)c3)C2)cc1OC (configuration not stated),.,.,-,.,.,.,.,.,.,.,.
O=C(NC(=S)NNC(=O)c1cnccn1)c1ccc(Cl)cc1,-,-,-,-,-,.,.,.,.,.,.
C=C(C)C(=O)Nc1cccc(C2=NOC3(C2)CC(C(N)=O)N(C(=O)CCCCC)C3)c1 (configuration not stated),.,.,-,.,.,.,.,.,.,.,.
O=C(CNc1ccccc1)N/N=C/c1ccc([N+](=O)[O-])o1,12,17,.,-,16,84,12,28,-,-,59
C=Cc1ccc(COC(=O)c2cn(CC)c3nc(C)ccc3c2=O)cc1,-,-,-,-,-,.,.,.,.,.,.
O=[N+]([O-])c1cc([N+](=O)[O-])c2cccnc2c1Oc1ccccc1O,-,-,-,-,-,.,.,.,.,.,.
O=C1CN(/N=C/c2ccc([N+](=O)[O-])o2)C(=O)N1,76.9,99.4,.,.,99.0,99.5,40.1,101.1,48.7,71.5,99.8
Cc1ccc(S(=O)(=O)CCC(=O)NNC(=O)CN(C)S(=O)(=O)c2ccc(C)cc2)cc1,-,-,-,-,-,.,.,.,.,.,.
CC(C)(C)c1cc2nc3c(c(=O)n2[nH]1)CN(Cc1ccccc1)C3=O,12.2,-,-,.,-,.,.,.,-,-,-
O=C(Nc1ccc(Cl)cn1)c1ccc([N+](=O)[O-])o1,18,.,-,-,.,.,.,.,-,-,96
O=C(NCc1ccccn1)C1(C(F)(F)F)CC(=CCCO)CCCO1 (configuration not stated),.,.,-,.,.,.,.,.,.,.,.
